{
  "source": "ChEMBL document CHEMBL4513216",
  "about": "“Probing the Open Global Health Chemical Diversity Library for Multistage-Active Starting Points for Next-Generation Antimalarials” (ACS Infect Dis, 2020)",
  "note": "The campaign covered roughly 69,000 compounds. About 8,600 (12%) showed an effect of 50% or more. The entries come from a sample that favours strong results as a whole.",
  "data": [
    {"system": "Plasmodium berghei", "assay": "Screen against P. berghei liver stage (PbLuc), transformed with Luciferase, at 10uM", "format": "functional, HepG2", "details": "tested at 10 uM", "units": {"INHIBITION": "%"}, "values": [
      {"smiles": "CCC(CC)c1cc(CNC(=O)N2CCC(CO)CC2)on1", "INHIBITION": 40.4},
      {"smiles": "CC(=O)NCc1ccc(C(=O)NC2CCc3nc(C)cn3C2)o1", "note": "(stereo not drawn)", "INHIBITION": 17.945},
      {"smiles": "CCN1CCc2cc(-c3cncn3CC(=O)NC(C)(C)C)ccc21", "INHIBITION": 6.32},
      {"smiles": "CCNC(=O)NC(=O)C(C)N(C)CCOc1ccccc1C", "note": "(stereo not drawn)", "INHIBITION": 73.3},
      {"smiles": "Cc1cc(=O)n(C)cc1NC(=O)Cc1cc(F)ccc1F", "INHIBITION": 56.5},
      {"smiles": "CCc1nc2c(c(NC3CC3)n1)CCN(C(=O)N1CCN(C)CC1)CC2", "INHIBITION": 7.65},
      {"smiles": "Cc1ccoc1C(=O)NCCOc1ncc(Cl)cc1Cl", "INHIBITION": 52},
      {"smiles": "CNC(=O)C1CCN(C(=O)CCn2cccn2)CC1", "INHIBITION": 62.8},
      {"smiles": "Cc1ccc(NC2(C(=O)NCCCc3c(C)n[nH]c3C)CCCC2)cc1", "INHIBITION": -40.9},
      {"smiles": "CCOc1ncccc1CNS(=O)(=O)N1CCOCC1", "INHIBITION": -8.28},
      {"smiles": "Cc1ccc(C(=O)NCc2ccc(N(C)C)cc2)cn1", "INHIBITION": 32},
      {"smiles": "COCC1c2nnn(C)c2CCN1C(=O)COc1ccccc1C", "note": "(stereo not drawn)", "INHIBITION": 22.2},
      {"smiles": "FC(F)(F)Oc1cccc(CNCc2ccc(-n3cncn3)nc2)c1", "INHIBITION": 20.9},
      {"smiles": "COCc1ncn2c1CN(S(=O)(=O)c1ccc(C)cc1)CC2", "INHIBITION": 80.3},
      {"smiles": "O=C(NCCCNc1ccc(C(F)(F)F)cn1)c1ccc(F)cc1Br", "INHIBITION": 82.6},
      {"smiles": "COC[C@H]1CC[C@H]2[C@H](CCN2C(=O)c2ccncc2F)O1", "INHIBITION": 8.52},
      {"smiles": "N#Cc1ccc(C(=O)N2CC[C@H]3[C@@H]2CCC(=O)N3c2ccccc2)cc1", "INHIBITION": 43.8},
      {"smiles": "CCc1nc2n(n1)CC(NCC1=Cc3ccc(OC)cc3OC1)CC2", "note": "(stereo not drawn)", "INHIBITION": 32.3},
      {"smiles": "CCc1nnc2n1CCN(C(=O)CCc1ccc3c(c1)OCO3)C2", "INHIBITION": 37.4},
      {"smiles": "Cc1ccc(CNC(=O)c2cc(CN3CCC(O)CC3)on2)s1", "INHIBITION": 13.7},
      {"smiles": "Cc1ccc(-c2nc(CN3CCC(N4CCNC4=O)CC3)co2)cc1", "INHIBITION": 26.5},
      {"smiles": "NC(=O)c1ccc(CNC2CC2)cc1", "INHIBITION": -30.1},
      {"smiles": "O=c1[nH]nc2c(S(=O)(=O)N3CCN(c4ccc(F)cc4)CC3)cccn12", "INHIBITION": 39.5},
      {"smiles": "CC1(C)CNC(=O)CN(C(=O)CCc2ccccc2)C1", "INHIBITION": 40.4},
      {"smiles": "O=C(c1ccccc1F)N1CCN(c2ccc(-n3cccn3)nn2)CC1", "INHIBITION": 0.472},
      {"smiles": "CCOC(=O)C1(NC(=O)CCNc2cc(C)ccc2OC)CCCCC1", "INHIBITION": -7.77},
      {"smiles": "Cc1c(C(C)NC(=O)Nc2ccc(F)c(F)c2)cnn1C", "note": "(stereo not drawn)", "INHIBITION": 6.26},
      {"smiles": "O=C(CN1CC(c2nc(-c3cccs3)no2)C1)NCC1CCCO1", "note": "(stereo not drawn)", "INHIBITION": 32.1},
      {"smiles": "Cc1noc(C)c1CN1C[C@@H]2COC[C@@H](C(=O)N3CCCO3)[C@@H]2C1", "INHIBITION": 57.9},
      {"smiles": "CC1CCCCN1CCNC(=O)c1scnc1Cl", "note": "(stereo not drawn)", "INHIBITION": 0.411},
      {"smiles": "Cn1cncc1-c1nnc([C@H]2CCN(Cc3ccc(F)c(F)c3)C2)o1", "INHIBITION": 11.4},
      {"smiles": "CN(C)C(=O)N1CCC(C(=O)NCCNc2ncccc2C#N)CC1", "INHIBITION": 68.8},
      {"smiles": "COC(=O)CCN1CCCC1c1cccc2c1OCCO2", "note": "(stereo not drawn)", "INHIBITION": 15.9},
      {"smiles": "CCn1ncc(CN2C[C@@H]3CCCN3C[C@H]2CCSC)c1C", "INHIBITION": 2.71},
      {"smiles": "CC1CN(CC(=O)Nc2ccncc2)CCN1Cc1nccn1C", "note": "(stereo not drawn)", "INHIBITION": 8.9},
      {"smiles": "Cc1ncc(-c2ccnc(N[C@@H](C)CO)n2)c(C2CCCCC2)n1", "INHIBITION": 47.1},
      {"smiles": "c1cc(-c2nnc(C3CCCN(CC4CCCCC4)C3)o2)ccn1", "note": "(stereo not drawn)", "INHIBITION": 38.8},
      {"smiles": "CC(C)CCC(=O)NCCc1ccn(-c2ccccc2)n1", "INHIBITION": 5.7},
      {"smiles": "CN(C)c1ccc(C(=O)NCCCNc2ccc(C(F)(F)F)cn2)cc1", "INHIBITION": 38.95},
      {"smiles": "c1cnc2c(c1)cc([C@@H]1CCCO1)n2CCN1CCCCC1", "INHIBITION": 38.8},
      {"smiles": "CC(=O)NCCCC(=O)NC(C)c1nnc2n1CCC2", "note": "(stereo not drawn)", "INHIBITION": 1.75},
      {"smiles": "Cc1cc(CN(CCO)c2ccc(Br)cc2)on1", "INHIBITION": 13.8},
      {"smiles": "CC(=O)N1CCOCC2(CCN(Cc3ccc(C)s3)CC2)C1", "INHIBITION": 20.2},
      {"smiles": "CCN(CC)CCNC(=O)c1cc(C(C)C)nc(N2CCCC2)n1", "INHIBITION": 15.8},
      {"smiles": "CN(C)c1ccc(CCCNC(=O)NCC(O)c2ccsc2)cc1", "note": "(stereo not drawn)", "INHIBITION": 8.92},
      {"smiles": "Cc1nc(CN(C)CC2CCCN(CCc3ccc(Cl)cc3)C2)no1", "note": "(stereo not drawn)", "INHIBITION": 40.8},
      {"smiles": "COc1cc(-n2ccnc2-c2ccc(C(=O)O)s2)ccc1NC(C)=O", "INHIBITION": 17.5},
      {"smiles": "Cc1ccccc1CS(=O)(=O)CC(=O)NCc1ccccc1F", "INHIBITION": -15.8},
      {"smiles": "COc1cccc(-c2cccc(CN3C[C@H]4CC[C@@H](C3)N(C)C4=O)c2)c1", "INHIBITION": 61},
      {"smiles": "CN1CC(c2cc(O)nc(NCc3cccc(F)c3)n2)CC1=O", "note": "(stereo not drawn)", "INHIBITION": -34.6},
      {"smiles": "COc1ncnc2c1CCN(C(=O)NCc1cccnc1)CC2", "INHIBITION": -18.2},
      {"smiles": "Cc1ccc(C(=O)N2CCCn3nc(CCC(=O)O)cc3C2)cc1Cl", "INHIBITION": 52.5},
      {"smiles": "CCS(=O)(=O)CC(=O)NC(C)c1ccc(OCCC(C)C)cc1", "note": "(stereo not drawn)", "INHIBITION": 15.4},
      {"smiles": "CCc1nc(N)nc(NCCC(=O)N2CCCC2)c1C", "INHIBITION": 62.8},
      {"smiles": "COC1C[C@@H]2CN(C(=O)c3cc4ccc(F)cc4[nH]3)C[C@@H]2C1", "note": "(stereo partly drawn)", "INHIBITION": -36.1},
      {"smiles": "COCCN1CCCC1Cn1nc(C)cc1C", "note": "(stereo not drawn)", "INHIBITION": 32.3},
      {"smiles": "COc1ccc(CN2CCC(c3nnc(-c4scnc4C)o3)CC2)cc1", "INHIBITION": 54.5},
      {"smiles": "O=C(Cc1ccccc1)N1CCC2(CC1)COCCN2CC1CC1", "INHIBITION": 6.6},
      {"smiles": "O=C(c1sccc1Cl)N1CCC(Cn2cc(CO)nn2)CC1", "INHIBITION": 10.7},
      {"smiles": "COCCc1noc(CN2CCCC(Cn3cncn3)C2)n1", "note": "(stereo not drawn)", "INHIBITION": -0.96},
      {"smiles": "Fc1cccc(N2C[C@H]3CCN(c4cccnc4)C[C@H]3C2)c1", "INHIBITION": 50.5},
      {"smiles": "Cc1ccc(CSc2nc(N)cc(NCCC(=O)N3CCCC3)n2)cc1", "INHIBITION": 36.6},
      {"smiles": "CCn1nc(C)c(CNC(=O)c2nnc3ccccc3n2)c1C", "INHIBITION": 58.2},
      {"smiles": "CC(=O)NCC1CCCN(C(=O)Cc2c(C)noc2C)C1", "note": "(stereo not drawn)", "INHIBITION": -4.12},
      {"smiles": "CN(CCS(=O)(=O)c1cc(Cl)ccc1Cl)CC(=O)Nc1ccc(F)cc1", "INHIBITION": -8.22},
      {"smiles": "O=C(NC1CCCc2nc(N3CCOCC3)ncc21)C1CCCC1", "note": "(stereo not drawn)", "INHIBITION": -5.71},
      {"smiles": "COc1cccc(N2CCN(C(=O)c3noc4c3CCCC4)CC2)c1", "INHIBITION": 12.6},
      {"smiles": "NC(=O)c1cc(C2CCCN(C(=O)CCc3ccncc3)C2)n[nH]1", "note": "(stereo not drawn)", "INHIBITION": -51.5}
    ]}
  ]
}
